SMILES strings stand for the structures. Compounds without any hit were thinned out: in the full panel of roughly 79,000, 15% have a hit. Activity calls are given as the source filed them. Rule as the data show it: active = growth inhibition above about 70%; inactive = the rest.

The first test can be described thus: NCI Yeast Anticancer Drug Screen. Data for the wt2 strain (AID 169).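 Also: 0% = growth of vehicle-treated yeast cultures.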 The note with it: S. cerevisiae wt2 strain growth inhibition; at 33.0 µM; stronger effect = higher value. Summed up:
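Values express reduction in yeast growth under compound treatment, referenced to vehicle-treated cells.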
Take `CN(C)CC(CN(C)C)C(=O)/C=C/c1ccc(Cl)cc1Cl`: the growth inhibition was 98% (active).

For the compound `c1ccc2c(c1)ccn2CCc1c[nH]c2ccccc12`, the growth inhibition is 20% (inactive).

`Cc1ccccc1NC(=O)c1c(C)oc2c1C(=O)c1ccccc1C2=O`: the growth inhibition was 30% (inactive).

For the compound `CC(C)OC(=O)NNc1c(Cl)cc(Cl)cc1Cl`, the growth inhibition is 9% (inactive).

As to `COc1ccc2nc3cccc([N+](=O)[O-])c3c(NCCNCCO)c2c1`, the growth inhibition was 35% (inactive).

In the case of `COc1ccc2c(c1)CCCC(Br)C2=O` (stereo not drawn), the growth inhibition was 60% (inactive).

In the case of `CCC(OC(C)=O)C1CC(C(C)C)CCC1C` (stereo not drawn), the growth inhibition is -3% (inactive).

In the case of `O=S(=O)(c1cccc(C(F)(F)F)c1)N1c2ccccc2-n2cccc2C1c1cccnc1` (stereo not drawn), the growth inhibition is 93% (active).

Consider `c1ccc(-c2cc(C3CO3)c3ccccc3n2)cc1` (stereo not drawn), for which the growth inhibition was 77% (active).

For the compound `COc1ccc(/C=C2\SC(=S)N(/C=C3\C(=O)N(c4ccccc4)N=C3C)C2=O)cc1OC`, the growth inhibition is 82% (active).

On to `CC1=CC(=C(c2ccc(N)c(C)c2)c2ccc(N)c(C)c2)C=CC1=N`, for which the growth inhibition is 75% (active).

Consider `CC1C(c2ccccc2)SC(=N)N1C` (stereo not drawn), for which the growth inhibition is 0% (inactive).

With `CC(/C=C/c1ccc([N+](=O)[O-])o1)=N/N1CC(CN2CCOCC2)OC1=O` (stereo not drawn), the growth inhibition was 79% (active).

For `O=C1c2cccc3cccc(c23)C(=O)N1CCNCCN1C(=O)c2cccc3cccc(c23)C1=O`, the growth inhibition was 1% (inactive).

On to `Cc1ccc([N+](=O)[O-])c2c(NCCC[N+](C)(C)[O-])c3ccccc3nc12`, for which the growth inhibition was 8% (inactive).

On to `COC(=O)C(Cc1c[nH]c2ccccc12)N1CN(C)c2ccccc2C1=O` (stereo not drawn), for which the growth inhibition is 0% (inactive).

Turning to `O=C(/N=N/C(=O)Oc1ccccc1)Oc1ccccc1`, the growth inhibition is -39% (inactive).

Turning to `COc1cc([C@@H]2c3cc4c(cc3[C@@H](NC(=O)NO)[C@H]3COC(=O)[C@H]23)OCO4)cc(OC)c1O`, the growth inhibition is 2% (inactive).

On to `CC1(C)CC(=O)C(/C=N/c2nc(-c3ccc(Br)cc3)cs2)=C(O)C1`, for which the growth inhibition is 93% (active).

As for `CCOC(=O)/C(=C/c1cccc(Cl)c1)N(CC)CC`, the growth inhibition is 40% (inactive).

On to `CC(C)OC(=O)NNc1cccc(Cl)c1`, for which the growth inhibition was 97% (active).

Regarding `CCC(=O)C1=C(O)c2cc(OC)ccc2CC1C(=O)OC` (stereo not drawn), the growth inhibition is 14% (inactive).

Turning to `O=S(=O)(NC1CCCC(c2ccccc2)C1)c1ccccc1` (stereo not drawn), the growth inhibition was -6% (inactive).

Take `COc1ccc2nc3cccc([N+](=O)[O-])c3c(NCCCCCC(=O)O)c2c1`: the growth inhibition is 97% (active).

In the case of `CCO/C=C1\SC(=S)N(c2ccc(OCC)cc2)C1=O`, the growth inhibition is -38% (inactive).

Regarding `COc1cc(OC)c(CSCC(NC(=O)OCC2c3ccccc3-c3ccccc32)C(=O)O)c(OC)c1` (stereo not drawn), the growth inhibition is 98% (active).

As to `COC(=O)c1ccccc1N=NNc1cccc(SC)c1`, the growth inhibition is 93% (active).

In the case of `CC1=NN(C(=O)c2ccccc2O)C(=O)/C1=C/c1ccco1`, the growth inhibition is 92% (active).

Take `COc1ccccc1NC(=O)c1ccc(Cl)cc1`: the growth inhibition is -3% (inactive).

In the case of `CC(C)=CCC/C(C)=C/CN1C(=O)C=CC1=O`, the growth inhibition is 99% (active).

As to `O=C1CSC(c2ccccc2)N1c1ccc(-c2ccc(-n3c(-c4ccccc4)nc4ccccc4c3=O)cc2)cc1` (stereo not drawn), the growth inhibition is 7% (inactive).

With `O=C(NCCNCCNC(=O)c1cc(-c2ccccc2)nc2ccccc12)c1cc(-c2ccccc2)nc2ccccc12`, the growth inhibition is -2% (inactive).

With `Brc1ccc(B2Nc3ccccc3N2)cc1`, the growth inhibition is 17% (inactive).

As for `CCOP(=O)(OCC)/C(C#N)=C/c1cccc(Oc2ccccc2)c1`, the growth inhibition was 96% (active).

Staying with this test, now noted: S. cerevisiae wt2 strain growth inhibition; at 100.0 µM; stronger effect = higher value.
Regarding `CN(C)CC(CN(C)C)C(=O)/C=C/c1ccc(Cl)cc1Cl`, the growth inhibition was 98% (active).

Take `c1ccc2c(c1)ccn2CCc1c[nH]c2ccccc12`: the growth inhibition was 97% (active).

`Cc1ccccc1NC(=O)c1c(C)oc2c1C(=O)c1ccccc1C2=O`: the growth inhibition was 87% (active).

Turning to `CC(C)OC(=O)NNc1c(Cl)cc(Cl)cc1Cl`, the growth inhibition is 17% (inactive).

Regarding `COc1ccc2nc3cccc([N+](=O)[O-])c3c(NCCNCCO)c2c1`, the growth inhibition was 94% (active).

For `COc1ccc2c(c1)CCCC(Br)C2=O` (stereo not drawn), the growth inhibition was 98% (active).

`CCC(OC(C)=O)C1CC(C(C)C)CCC1C` (stereo not drawn): the growth inhibition is 40% (inactive).

With `O=S(=O)(c1cccc(C(F)(F)F)c1)N1c2ccccc2-n2cccc2C1c1cccnc1` (stereo not drawn), the growth inhibition was 91% (active).

In the case of `c1ccc(-c2cc(C3CO3)c3ccccc3n2)cc1` (stereo not drawn), the growth inhibition was 99% (active).

As to `COc1ccc(/C=C2\SC(=S)N(/C=C3\C(=O)N(c4ccccc4)N=C3C)C2=O)cc1OC`, the growth inhibition is 89% (active).

As to `CC1=CC(=C(c2ccc(N)c(C)c2)c2ccc(N)c(C)c2)C=CC1=N`, the growth inhibition was 97% (active).

As for `CC1C(c2ccccc2)SC(=N)N1C` (stereo not drawn), the growth inhibition was 0% (inactive).

Regarding `CC(/C=C/c1ccc([N+](=O)[O-])o1)=N/N1CC(CN2CCOCC2)OC1=O` (stereo not drawn), the growth inhibition was 98% (active).

On to `O=C1c2cccc3cccc(c23)C(=O)N1CCNCCN1C(=O)c2cccc3cccc(c23)C1=O`, for which the growth inhibition was 5% (inactive).

As to `Cc1ccc([N+](=O)[O-])c2c(NCCC[N+](C)(C)[O-])c3ccccc3nc12`, the growth inhibition was 10% (inactive).

`COC(=O)C(Cc1c[nH]c2ccccc12)N1CN(C)c2ccccc2C1=O` (stereo not drawn): the growth inhibition was 99% (active).

With `O=C(/N=N/C(=O)Oc1ccccc1)Oc1ccccc1`, the growth inhibition was 48% (inactive).

For `COc1cc([C@@H]2c3cc4c(cc3[C@@H](NC(=O)NO)[C@H]3COC(=O)[C@H]23)OCO4)cc(OC)c1O`, the growth inhibition is 5% (inactive).

Regarding `CC1(C)CC(=O)C(/C=N/c2nc(-c3ccc(Br)cc3)cs2)=C(O)C1`, the growth inhibition was 98% (active).

Turning to `CCOC(=O)/C(=C/c1cccc(Cl)c1)N(CC)CC`, the growth inhibition was 97% (active).

Consider `CC(C)OC(=O)NNc1cccc(Cl)c1`, for which the growth inhibition was 98% (active).

Turning to `CCC(=O)C1=C(O)c2cc(OC)ccc2CC1C(=O)OC` (stereo not drawn), the growth inhibition is 30% (inactive).

Regarding `O=S(=O)(NC1CCCC(c2ccccc2)C1)c1ccccc1` (stereo not drawn), the growth inhibition was 90% (active).

On to `COc1ccc2nc3cccc([N+](=O)[O-])c3c(NCCCCCC(=O)O)c2c1`, for which the growth inhibition was 99% (active).

Take `CCO/C=C1\SC(=S)N(c2ccc(OCC)cc2)C1=O`: the growth inhibition was 27% (inactive).

As to `COc1cc(OC)c(CSCC(NC(=O)OCC2c3ccccc3-c3ccccc32)C(=O)O)c(OC)c1` (stereo not drawn), the growth inhibition was 98% (active).

As for `COC(=O)c1ccccc1N=NNc1cccc(SC)c1`, the growth inhibition was 89% (active).

Consider `CC1=NN(C(=O)c2ccccc2O)C(=O)/C1=C/c1ccco1`, for which the growth inhibition was 96% (active).

As to `COc1ccccc1NC(=O)c1ccc(Cl)cc1`, the growth inhibition is -2% (inactive).

In the case of `CC(C)=CCC/C(C)=C/CN1C(=O)C=CC1=O`, the growth inhibition is 99% (active).

`O=C1CSC(c2ccccc2)N1c1ccc(-c2ccc(-n3c(-c4ccccc4)nc4ccccc4c3=O)cc2)cc1` (stereo not drawn): the growth inhibition was 28% (inactive).

For `O=C(NCCNCCNC(=O)c1cc(-c2ccccc2)nc2ccccc12)c1cc(-c2ccccc2)nc2ccccc12`, the growth inhibition is 4% (inactive).

Regarding `Brc1ccc(B2Nc3ccccc3N2)cc1`, the growth inhibition was 27% (inactive).

For `CCOP(=O)(OCC)/C(C#N)=C/c1cccc(Oc2ccccc2)c1`, the growth inhibition was 97% (active).
